Screens as filed in PubChem BioAssay.
Only some compounds are listed: those with a hit (about 27% of all), similar ones and a draw of the others.
CYP2C9 activ = increases human cytochrome P450 2C9 activity | P11712 | recombinant CYP2C9, luciferin-H conversion, luminescence; hits give high values; factor 1 = untreated enzyme, 0 = blocked | activation factor at 5 µM | 96,000 compounds, 1.4% hits | AID 1024;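 active means activation factor of 2 or more for CYP2C9 at a 5 µM dose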;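 further: 0 = sulfaphenazole-blocked wells and 1 = vehicle-only wells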
CYP2C19 activ = activators of human cytochrome P450 2C19 | activation factor at 5 µM | P33261 | 96,000 tested, under 10 active | recombinant CYP2C19, luciferin-H EGE luminescence; hits give high values; 0 = fully inhibited enzyme, 1 = untreated enzyme | AID 1025;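 active means activation factor of at least 2 at 5 µM in the primary screen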;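 further: 0 = wells with 2.5 mM tranylcypromine and 1 = vehicle-only wells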
Target sequence (P33261 whole entry, looked up): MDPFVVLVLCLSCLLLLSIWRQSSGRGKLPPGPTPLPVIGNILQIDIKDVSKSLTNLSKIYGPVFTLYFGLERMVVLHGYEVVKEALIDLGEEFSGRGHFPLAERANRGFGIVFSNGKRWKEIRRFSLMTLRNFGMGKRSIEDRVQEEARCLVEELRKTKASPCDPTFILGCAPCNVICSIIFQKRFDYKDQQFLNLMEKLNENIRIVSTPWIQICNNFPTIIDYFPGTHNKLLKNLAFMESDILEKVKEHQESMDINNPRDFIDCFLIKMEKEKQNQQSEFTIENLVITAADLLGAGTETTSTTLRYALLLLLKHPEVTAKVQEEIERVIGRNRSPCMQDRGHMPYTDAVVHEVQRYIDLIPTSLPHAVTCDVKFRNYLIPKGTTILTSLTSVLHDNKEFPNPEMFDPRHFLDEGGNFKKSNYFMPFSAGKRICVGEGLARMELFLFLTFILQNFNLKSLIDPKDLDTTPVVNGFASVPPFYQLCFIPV
CYP2C19 inhib = inhibitors of human CYP2C19. P33261. CYP2C19 Supersomes, luciferin-H EGE luminescence, 30 min. inhibition, % at 5 µM. 96,000 compounds, 21% hits;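 active means CYP2C19 inhibition above a set limit at 5 µM in the primary screen, cut at about 50% in these data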;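 further: plate controls were negative control wells for no effect and 2.5 mM tranylcypromine positive control for full effect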
Cav32 inh = blocks human Cav3.2 T-type calcium channel. O95180. Cav3.2-expressing cells, Fluo-4 calcium fluorescence FDSS; hits give low values. B-score at 10 µM. 100,000 compounds, 4% hits;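 active means single-dose well whose peak fluorescence ratio is a statistical outlier from its plate by either plate-standardised score or position-corrected B-score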
CYP2C9 inhib = inhibitors of human CYP2C9 | P11712 | CYP2C9 Supersomes, luciferin-H conversion, luminescence | inhibition, % at 5 µM | 96,000 compounds, 20% hits;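 active means blocking of liver enzyme CYP2C9 beyond about 50% at 5 µM, limit read from the data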
Active calls of the source: *; . = not tested or not shown.

SMILES | CYP2C9 activ | CYP2C19 activ | CYP2C19 inhib | Cav32 inh | CYP2C9 inhib
Cc1occc1C(=O)NCc1ccc2c(c1)OCO2 | 0.7 | 0.1 | 87.5* | -0.0014 | 25.9
Cc1cc(/C=C2\SC(=Nc3ccc(F)cc3)NC2=O)c(C)n1-c1ccc(S(N)(=O)=O)cc1 | 0.6 | 0.8 | 16.8 | -1.05 | 41.3
COc1cccc(SCc2noc(C(=O)NCCCN3CCOCC3)c2C(=O)NCCCN2CCOCC2)c1 | . | . | . | 0.436 | .
CSc1nsc(SCC(=O)Nc2ccc(C(C)=O)cc2)n1 | 0.4 | 0.5 | 49.5 | -1.96 | 57.4*
COc1cc(-c2nc3ccc4ccccc4c3c3c2CCC3)cc(OC)c1OC | 0.9 | 0.9 | 7.7 | -0.288 | 8.1
COc1ccc2ccccc2c1C(O)c1nccn1C (stereo not drawn) | 0.6 | 0.7 | 28.4 | -5.57* | 40.8
Cc1cnc(C(=O)OCC(=O)c2csc(N3CCCCC3)n2)cn1 | 0.8 | 1 | 1.3 | -0.205 | 20.5
Cc1cc(C)nc(NC(=NCc2ccc3c(c2)OCO3)NC(=O)Nc2ccccc2)n1 | 1 | 1.1 | -12.6 | -3.78 | 0.1
Cc1ccc(Cn2ccc(=O)c(OCc3c(Cl)cccc3Cl)c2C)cc1 | 0.6 | 0.3 | 65.0* | 0.118 | 45.0
O=C(NCCc1c[nH]c2ccccc12)c1cnc2sccn2c1=O | 2.5* | 0.1 | 88.7* | 0.315 | -152.2
CC1CCN(c2nc3c(c(=O)n(C)c(=O)n3C)n2CCSc2nc3ccccc3s2)CC1 | 0.7 | 0.6 | 36.2 | -1.27 | 28.9
CCn1nnc(-c2ccccc2NS(=O)(=O)c2ccc(S(=O)(=O)N(C)C3CCCCC3)cc2)n1 | 0.2 | 0.8 | 17.1 | -0.424 | 84.3*
Cc1ccc(-c2c(C#N)c(N)n(-c3ccc(C)cc3)c(=O)c2C#N)cc1 | 1.1 | 0.9 | 9.8 | 0.355 | -8.9
O=C(NCc1ccco1)c1cnn2c(C(F)(F)F)cc(-c3ccccc3)nc12 | 0.6 | 1 | 0.7 | -1.54 | 41.8
CCOC(=O)C(Cc1ccc(NC(=O)/C(=C/c2ccccc2)NC(=O)c2ccccc2)cc1)N1C(=O)c2ccccc2C1=O (stereo not drawn) | 0.1 | 0.5 | 51.9* | -0.585 | 91.2*
O=C(Nc1ccc(S(=O)(=O)N2CCCCC2)cc1)c1ccncc1 | 0 | 0 | 99.3* | 1.44 | 98.0*
Cc1ccc(S(=O)(=O)NCCNC(=O)N2CCOCC2)cc1 | 1.4 | 1 | -2.5 | -1.09 | -41.8
CN1CCN(P(=O)(c2ccccc2)c2nc3ccccc3s2)CC1 (stereo not drawn) | 1 | 0.9 | 11.2 | 0.445 | 1.0
Cc1cc(C)cc(NC(=O)CSc2nc3ccncc3[nH]2)c1 | 0.2 | 0.4 | 63.2* | 1.31 | 75.6*
CC12CCC(c3c(CO)nn(-c4ccccc4)c31)C2(C)C (stereo not drawn) | 1.2 | 0.4 | 59.4* | 0.631 | -15.6
COc1ccccc1-c1cn(S(=O)(=O)c2ccc(C)cc2)nc1N | 0.4 | 0.8 | 16.0 | -0.203 | 56.2*
COC(=O)c1cc(C#N)c(NCc2ccccc2)nc1C | 1 | 0.9 | 11.2 | 0.0626 | 3.8
CCOC(=O)C1=C(N)n2c(s/c(=C\c3cccnc3)c2=O)=C(C(=O)OC)C1c1cccnc1 (stereo not drawn) | . | . | . | 1.78 | .
COC(=O)c1[nH]c2ccc(Cl)cc2c1NC(=O)CCN1CCN(C2CCCCC2)CC1 | 0.9 | 0.4 | 55.3* | 1.82 | 9.0
CCC(CO)NC(=O)c1cccc(S(=O)(=O)N2c3ccccc3CC2C)c1 (stereo not drawn) | 0.9 | 0.3 | 73.4* | -1.22 | 13.9
SMILES | CYP2C9 activ | CYP2C19 activ | CYP2C19 inhib | Cav32 inh | CYP2C9 inhib
CCN(CC)CCNc1nc(-c2ccccc2)nnc1C(F)(F)F | 1.1 | 0.9 | 12.0 | 0.318 | -7.5
Cc1ccc(S(=O)(=O)NCCc2ccncc2)cc1 | 0.5 | 0 | 97.4* | -0.0354 | 50.7*
COC(=O)c1cc2sc(Cl)cc2n1CC(=O)N1CCCc2ccccc21 | 0.3 | 0.2 | 82.9* | -2.69 | 73.4*
COCCn1c(CN2CCN(c3ccc(F)cc3)CC2)nc2c1c(=O)n(C)c(=O)n2C | . | . | . | 0.401 | .
O=C(NC1CCCCC1)C(c1ccco1)N(Cc1cccnc1)C(=O)C1COc2ccccc2O1 (stereo not drawn) | 0.2 | 0.2 | 84.2* | -0.594 | 75.5*
CCOC(=O)c1c(C)[nH]c(C(=O)COC(=O)CCC2CCCC2)c1C | 0.2 | 0.5 | 46.6 | 0.231 | 82.4*
NC(=O)CSc1nc(-c2ccccc2)c(-c2ccccc2)o1 | . | . | . | 0.00246 | .
CC(/C=C1\N=C(SCc2ccccc2Cl)SC1=O)=C\c1ccccc1 | 0.7 | 0.8 | 24.0 | -0.142 | 30.2
COc1ccc(C(=O)Nc2cc(OC)ccc2OC)cc1 | 1.2 | 0.3 | 70.9* | -2 | -20.2
CC(C)CC(=O)NC1(C(F)(F)F)C(=O)Nc2c1c(=O)n(C)c(=O)n2C (stereo not drawn) | 1 | 1.1 | -8.0 | -0.0158 | -1.1
CC1=C([N+](=O)[O-])C(c2ccccc2)C2=C(N1)c1ccccc1C2=O (stereo not drawn) | 0.5 | 0.6 | 36.1 | -3.83* | 46.7
C=CCn1c(-c2cccnc2Cl)nc2cc(Cl)c(Cl)cc21 | 0.4 | 0.6 | 43.0 | -2.07 | 57.1*
Cc1c(C#N)c2ccccc2n1CC(=O)NCCc1c[nH]c2ccccc12 | 0.6 | 0.6 | 41.1 | -0.0365 | 42.1
O=C(Nc1ccccc1)N1CCN2C(=O)c3ccccc3C12c1ccccc1 (stereo not drawn) | 0 | 0.1 | 92.6* | -6.87* | 95.7*
C/C(CC1CC(COCC(C)C)OC1=O)=N\Nc1nc(-c2ccccc2)cs1 (stereo not drawn) | 0.3 | 0.1 | 89.0* | -0.624 | 72.0*
Cc1nn(C(=O)C(C)N2C(=O)c3ccccc3C2=O)c(C)c1Br (stereo not drawn) | 1.1 | 0.8 | 17.3 | -0.77 | -8.9
C/C(=N/NC(=O)c1ccccn1)c1ccco1 | 0.8 | 0.4 | 56.8* | 0.442 | 18.9
CCOC(=O)c1cc(C(=O)OCC)c2cc(Br)ccc2n1 | 0.4 | 0.5 | 46.9 | -3.08 | 63.9*
O=S(=O)(Nc1ccc2c(c1)OCO2)c1cccs1 | 0.3 | 0.1 | 90.7* | 0.203 | 65.6*
CCCCSc1nc(C)cc(C)c1S(=O)(=O)c1ccccc1C | 0.6 | 0.3 | 74.6* | -3.24 | 39.2
COc1cccc2cc(C(=O)N3CCN(C/C=C/c4ccccc4)CC3)c(=O)oc12 | 2.9* | 0.6 | 35.4 | -0.494 | -186.7
Cc1ccc(/C=N/NC(=O)CSc2nc3ccccc3n2C)s1 | 1.5 | 0.8 | 18.0 | -1.55 | -49.8
COc1ccc(-n2cnnc2SCC(=O)c2ccc(S(=O)(=O)N3CCOCC3)cc2)cc1 | 0.8 | 0.8 | 20.5 | 0.725 | 19.1
Cc1ccc(C(C(=O)NCc2ccco2)N(CCc2ccccc2)C(=O)Cn2nnc3ccccc32)o1 (stereo not drawn) | 0.9 | 0.9 | 13.9 | -5.6* | 11.1
Cn1ccc(C(=O)N2CCCc3ccccc32)n1 | 0.9 | 0.9 | 13.4 | -0.00331 | 6.3
Cc1ccc(NC(=S)NNC(=S)NCc2ccccc2)cc1 | 0.1 | 0.9 | 12.5 | 0.427 | 94.2*
CC(C)NC1CS(=O)(=O)CC1O (stereo not drawn) | 1.1 | 1 | -4.8 | 2.44 | -5.0
